# PubChem BioAssay AID1851 (National Center for Advancing Translational Sciences (NCATS), 2009)
# Among all 16,000 compounds or so, about 5,100 (32%) were called active. Another 25% or so got no clear call; they are omitted. Calls follow the shape of the dose curve; as a rule, active = well fitted curve in the direction sought with a large enough effect; inconclusive = small, poorly fitted or top-dose-only effect, or effect the other way; inactive = no such curve, though single readings can be large or run the other way. This is one part of the list.
# Biological target: Cytochrome P450 3A4 (Homo sapiens) (UniProt P08684)
# Sequence (P08684 whole entry, looked up): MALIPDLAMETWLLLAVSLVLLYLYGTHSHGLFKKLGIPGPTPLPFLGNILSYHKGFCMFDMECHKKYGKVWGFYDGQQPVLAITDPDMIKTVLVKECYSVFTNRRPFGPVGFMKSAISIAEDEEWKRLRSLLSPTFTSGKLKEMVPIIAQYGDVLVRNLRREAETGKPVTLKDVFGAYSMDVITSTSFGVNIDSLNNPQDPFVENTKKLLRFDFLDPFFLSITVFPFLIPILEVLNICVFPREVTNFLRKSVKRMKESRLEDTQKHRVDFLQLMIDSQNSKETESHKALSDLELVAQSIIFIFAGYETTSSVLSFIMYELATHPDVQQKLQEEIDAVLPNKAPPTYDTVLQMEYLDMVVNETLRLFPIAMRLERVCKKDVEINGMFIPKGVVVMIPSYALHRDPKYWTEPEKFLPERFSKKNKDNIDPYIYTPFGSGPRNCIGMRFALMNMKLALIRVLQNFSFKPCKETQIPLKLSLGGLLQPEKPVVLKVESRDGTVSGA
# Test: Cytochrome panel assay with activity outcomes
# Settings: recombinant CYP, pro-luciferin dealkylation, luminescence, p450-cyp3a4; series mostly up to 57.1 µM; activity, negative = inhibition: at the top concentration
# % is scaled to controls: 0 for no effect and ±100 for the full control effect.
Compound,"activity, negative = inhibition",AC50
Cc1ccccc1-c1nccc(NCc2cccnc2)n1,,3.98 µM (active)
CCOc1ccc(OCCOc2ncnc3ccccc23)cc1,-3.65% [at 2.29 µM] (inactive),
Nc1nccc(Nc2ccc(S(N)(=O)=O)cc2)n1,-5.22% [at 11.4 µM] (inactive),
COC(=O)[C@@H]1C[C@H]1[C@@H](NC(=O)c1ccccc1)c1ccccc1,14.7% (inactive),
COc1ccccc1CN1CCC2(CC1)CCN(S(=O)(=O)c1ccccc1)CC2,9.4% (inactive),
COc1ccccc1CN1CC[C@@]2(CCCN(C(=O)c3cccn3C)C2)C1,,12.6 µM (active)
COc1ccc(C(=O)Nc2cc(Cl)ccc2OC(=O)c2ccc(OC)cc2)cc1,,22.4 µM (active)
COc1ccc([N+](=O)[O-])cc1COc1ccc2c(-c3ccccc3)cc(=O)oc2c1,-22.6% (inactive),
Cc1sc(N/N=C/C=C/c2ccccc2)nc1-c1ccccc1,-9.33% [at 11.4 µM] (inactive),
Cc1cccc(CNc2ccnc(-c3ccccc3Cl)n2)c1,,3.98 µM (active)
c1ccc(C(CCN2CC3CCC(CC3)C2)c2ccccc2)cc1,-1.84% [at 11.4 µM] (inactive),
CC(=O)c1ccc(NC(=O)C2CC(c3ccc(F)cc3)=NO2)cc1 (centres undefined),-15.6% (inactive),
COc1ccc(CNc2cc(-c3ccoc3)ncn2)c(OC)c1,,15.8 µM (active)
O=C(COc1ccc(/C=N/NC(=O)c2ccccc2)cc1)Nc1ccc([N+](=O)[O-])cc1,10.2% (inactive),
Cc1ccc2ncc([N+](=O)[O-])n2c1,12.5% (inactive),
CN(C)Cc1ccccc1-c1cc(NCc2ccccc2)ncn1,-27.4% (inactive),
COc1cccc(Nc2ncc(C(=O)O)c3ccccc23)c1,-10.1% (inactive),
Cc1cc(C=O)c(C)n1-c1ccc(N2CCCCC2)c([N+](=O)[O-])c1,-19.9% (inactive),
O=C(C(Cc1ccccc1)N1C(=O)C2C3CCC(C3)C2C1=O)N1CCCCC1 (centres undefined),,12.6 µM (active)
FC(F)(F)c1cc(C(F)(F)F)c2ccc(N/N=C/c3cccc(Cl)c3)nc2n1,5.99% (inactive),
O=C(Nc1cccc(OC(=O)c2cccnc2)c1)c1cccnc1,-4.22% [at 2.29 µM] (inactive),
COc1ccc(C(=O)Nc2ccc(S(=O)(=O)N3CCOCC3)cc2)cc1OC,3.48% (inactive),
COc1ccccc1OCCOc1ccc(/C=C2/C(=N)N3OC(C)=CC3=NC2=O)cc1OC,-12.2% (inactive),
COC(=O)N1CCC2(CCN(C(=O)NC(C)C)CC2)CC1,-3.12% (inactive),

Compound,"activity, negative = inhibition",AC50
Cc1cccc(CNc2ncncc2-c2ccccc2C)c1,,0.398 µM (active)
CN1C(=O)/C(=N\OC(=O)c2cccc3ccccc23)c2ccccc21,,28.2 µM (active)
Cc1cccc2nc(C(F)(F)F)nc(=O)n12,0.743% [at 2.29 µM] (inactive),
CCn1c(C)c(/C=N/Nc2nc3ccccc3s2)c2ccccc21,,8.91 µM (active)
COc1ccc2c(c1)CCc1sc(NC(=O)c3ccc(C)cc3)nc1-2,,10 µM (active)
CSc1nc(-c2ccc(C)cc2)nc(C(Cl)Cl)n1,-4.04% (inactive),
Cc1ccc(C(=O)N/N=C/c2ccc(S(=O)(=O)O)o2)c(Cl)c1,8.51% (inactive),
O=C(NCCc1ccc(Cl)cc1)Nc1cccc(Cl)c1,,14.1 µM (active)
Nc1cc(Cl)ccc1Oc1ccc(Cl)cc1,13.4% (inactive),
O=C(Nc1cccc(F)c1)N1CCCC2(CCN(C(=O)c3cnccn3)CC2)C1,,12.6 µM (active)
Cc1cnc(CNc2nc(-c3ccccc3C(F)(F)F)nc3ccccc23)cn1,,5.01 µM (active)
COc1ccccc1CN(Cc1cc2cc(C)cc(C)c2[nH]c1=O)Cc1nnnn1CC1CCCO1 (centres undefined),,10 µM (active)
Cc1cc(NC(=O)C2=C(O)c3ccccc3S(=O)(=O)N2C)no1,-4.95% [at 25.6 µM] (inactive),
CC1=NNC(=S)NCCCN2CCN(CCCNC(=S)NN=C(C)C=NNC(=S)NCCCN3CCN(CCCNC(=S)NN=C1)CC3)CC2,-1.88% [at 11.4 µM] (inactive),
Cc1ccc(-c2cc(C(=O)NN=C3CCCC3)c3ccccc3n2)cc1,,7.94 µM (active)
COC(=O)c1cnn(C(=O)c2cc(OC)ccc2Br)c1N,,28.2 µM (active)
Cc1cc(C)nc(SCC(=O)Nc2ccccc2[N+](=O)[O-])n1,-9.77% (inactive),
O=C(O)CN=C1NC2(CCCC2)Cc2ccccc21,1.63% (inactive),
O=C(N/N=C/C=C/c1ccccc1)c1cc2c(ccc3ccccc32)o1,-11.9% (inactive),
N[C@@H](Cc1ccccc1)C(=O)O,-6.07% [at 11.4 µM] (inactive),
C[Si](C)(c1ccc(C(=O)O)cc1)c1ccc(C(=O)O)cc1,-6.28% [at 11.4 µM] (inactive),
Cc1cc(=O)oc(C)c1C(=O)NCc1ccccc1,0.149% [at 2.29 µM] (inactive),
CC(=O)Nc1ccc2c(c1)OCCO2,8.82% (inactive),
Brc1cc2c(cc1/C=N/Nc1nc(N3CCCC3)nc(N3CCOCC3)n1)OCO2,,2.82 µM (active)

Compound,"activity, negative = inhibition",AC50
CN1CCCN(S(=O)(=O)c2ccc3c(c2)OCCO3)CC1,5.66% (inactive),
Cc1cccc(CNc2cc(-c3ccc(N(C)C)cc3)ncn2)c1,,6.31 µM (active)
Cc1cccc2cc(CN(Cc3ccccc3)C(=O)c3cccc(F)c3)c(Cl)nc12,,8.91 µM (active)
CN(C)CCCN1c2ccccc2C(C)(C)c2ccccc21,-18.6% [at 11.4 µM] (inactive),
COc1ccc(Nc2cc(C(=O)NCCCN3CCN(C)CC3)c3ccccc3n2)cc1,-29.1% (inactive),
CN1CCN(C(c2ccccc2)c2ccccc2)CC1,0.509% [at 25.6 µM] (inactive),
COC(=O)c1cccc(C(=O)Nc2ccc(C)cc2)n1,,12.6 µM (active)
CC1(C)[C@@H]2CC[C@]1(CC(=O)O)[C@H](Cl)C2,-12.3% [at 11.4 µM] (inactive),
N#CN(CC(N)=O)c1nc(N2CCCCC2)nc(N2CCCCC2)n1,-13.4% [at 11.4 µM] (inactive),
O=C(c1cccc(F)c1)N1CCC2(CCCN(Cc3nccs3)C2)CC1,,10 µM (active)
C=CCc1cccc(C2Nc3ccccc3C(=O)N2O)c1O (centres undefined),,20 µM (active)
CCC(C)NC(=O)C1CCCN(C(=O)NC2CCCCC2)C1 (centres undefined),10.7% [at 2.29 µM] (inactive),
CCCCN1C(=O)CCC(C(=O)O)C1c1ccccc1 (centres undefined),7.8% (inactive),
COc1ccc(-c2nc(-c3cccc(C)c3)nc(N3CCN(C)CC3)c2C#N)cc1,-13.1% [at 2.29 µM] (inactive),
c1cc(-c2sc(-c3ccncc3)c(-c3ccncc3)c2-c2ccncc2)ccn1,,0.316 µM (active)
CN(C)C(=O)c1ccc(-c2nccc(NCc3cccs3)n2)cc1,,25.1 µM (active)
Cc1ccccc1CSc1nnc(-c2cccs2)n1Cc1ccco1,,4.47 µM (active)
Cc1cc(C)c(C(N)=O)c(NC(=O)Nc2ccccc2)n1,25.2% (inactive),
COCCn1c(=O)c(-c2cccs2)nc2cnc(Oc3ccc(OC)cc3)nc21,,0.794 µM (active)
COc1cccc(-c2ccc3ncnc(NCc4cccnc4)c3c2)c1,,1 µM (active)
Clc1ccc(-c2nnc(CCc3ccccc3)o2)c(Cl)c1,0.747% [at 2.29 µM] (inactive),
Cc1ccc(NS(=O)(=O)c2cc(C(=O)N3CCc4ccccc4C3)ccc2Cl)cc1,,1.26 µM (active)
Clc1ccc(-c2nnc(-c3cccc4ccccc34)o2)cc1Cl,-4.35% [at 11.4 µM] (inactive),
Cc1cc(NC(=O)Nc2ccc(F)cc2)no1,17.7% (inactive),

Compound,"activity, negative = inhibition",AC50
Cc1[nH]nc(N2CCCCCC2)c1[N+](=O)[O-],-25.9% (inactive),
O=C(c1ccco1)N1CCN(C(=O)c2nn3cccnc3c2Cl)CC1,21.1% (inactive),
O=C(N/C(=C/c1cccs1)c1nc2ccccc2[nH]1)c1ccccc1,,14.1 µM (active)
Cn1c(Oc2ccccc2)c(C=O)c2ccccc21,9.35% (inactive),
CCOC(=O)c1oc2nc(CC(C)C)c3c(c2c1N)CCC3,,3.16 µM (active)
COc1ccc(C2(CNC(=O)/C=C/c3ccco3)CCCC2)cc1OC,,3.55 µM (active)
Cn1c(-c2ccc(F)cc2)cnc1NCc1ccc(F)cc1,21.4% (inactive),
CCNC(=O)CC1C(=O)N(c2ccc(F)cc2)C(=O)N1CCc1ccc(OC)cc1 (centres undefined),,7.08 µM (active)
O=c1cnc2cnc(Oc3ccccc3)nc2n1C1CC1,-19.7% (inactive),
NCCSS(=O)(=O)CCN,5.43% [at 11.4 µM] (inactive),
CN(C)c1ccc(-c2nccc(Nc3ccc(F)cc3)n2)cc1,,12.6 µM (active)
COc1ccc(/C=N/NC(=O)c2cc(-c3ccc(C)cc3C)nc3ccccc23)cc1COC(C)=O,14.1% [at 0.457 µM] (inactive),
CC(=O)c1cccc(NC(=O)/C(=C\c2ccco2)NC(=O)c2cccs2)c1,,20 µM (active)
Cn1cccc1C(=O)N1CCC2(CC1)CCN(c1cccc(-c3ccccc3)c1)CC2,32.4% (inactive),
NC1(C(=O)O)C[C@H](C(=O)O)[C@H](C(=O)O)C1 (some centres undefined),-6.99% (inactive),
Cc1cc(Cl)ccc1OCC(=O)NCc1ccncc1,,1.41 µM (active)
C[C@@H](O)[C@H]1C(=O)N2C(C(=O)O)=C(S[C@@H]3CN[C@H](C(=O)N(C)C)C3)[C@H](C)[C@H]12,-19.2% [at 25.6 µM] (inactive),
COc1ccccc1CNc1nc(-c2ccc(N(C)C)cc2)nc2ccccc12,,3.16 µM (active)
CN1CCN(c2ncc3ncc(=O)n(CCC#N)c3n2)CC1,1.63% (inactive),
CN(C)CC/C=C1\c2ccccc2CSc2ccccc21,-2.26% [at 25.6 µM] (inactive),
Cc1ccccc1/C=C\C1=NCCN1,-6.57% (inactive),
O=[N+]([O-])c1ccc2c(c1)Cc1cc(N=Cc3ccc4c(c3)OCO4)ccc1-2,-16.1% [at 11.4 µM] (inactive),
